Assay results: PubChem BioAssay (NCATS)
Results filed as inconclusive are left out. The source made the active and inactive calls. Unless noted, the call rests on the fitted dose curve; in most records, active means well fitted curve in the direction sought with a large enough effect; inconclusive means small, poorly fitted or top-dose-only effect, or another doubt; inactive means no such curve, though single readings can be large; an effect the other way counts as inactive or inconclusive.

Experiments:
[1] = qHTS for Inhibitors of Plasmodium falciparum (GB4) proliferation (AID 504315); further: nearly all actives have a fitted effect of over 50% in size; further: potency means the concentration at half of the fitted maximal effect
In short: (§1)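 Erythrocytes infected with P. falciparum line (0.3% parasitemia, 2.5% hematocrit final) incubated with compounds 72 h at 37 °C, 5% CO2; SYBR Green lysis buffer added, fluorescence read next day. Normalized to 0.29 uM artemisinin and DMSO.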

[2] = qHTS for Inhibitors of Plasmodium falciparum (CP250) proliferation (AID 504320)
In short: as §1

[3] = target: Atrial natriuretic peptide receptor 1 (Homo sapiens) (UniProt P16066); assay: Natriuretic polypeptide receptor (hNpr1) antagonism - Pilot CMLD screen (AID 1347052; calls by dose curve;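 further: cGMP level read as GloSensor luciferase luminescence after agonist stimulation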; further: potency means the concentration at half of the fitted maximal effect)
Atrial natriuretic peptide receptor 1 (Homo sapiens), sequence (P16066 whole entry, looked up): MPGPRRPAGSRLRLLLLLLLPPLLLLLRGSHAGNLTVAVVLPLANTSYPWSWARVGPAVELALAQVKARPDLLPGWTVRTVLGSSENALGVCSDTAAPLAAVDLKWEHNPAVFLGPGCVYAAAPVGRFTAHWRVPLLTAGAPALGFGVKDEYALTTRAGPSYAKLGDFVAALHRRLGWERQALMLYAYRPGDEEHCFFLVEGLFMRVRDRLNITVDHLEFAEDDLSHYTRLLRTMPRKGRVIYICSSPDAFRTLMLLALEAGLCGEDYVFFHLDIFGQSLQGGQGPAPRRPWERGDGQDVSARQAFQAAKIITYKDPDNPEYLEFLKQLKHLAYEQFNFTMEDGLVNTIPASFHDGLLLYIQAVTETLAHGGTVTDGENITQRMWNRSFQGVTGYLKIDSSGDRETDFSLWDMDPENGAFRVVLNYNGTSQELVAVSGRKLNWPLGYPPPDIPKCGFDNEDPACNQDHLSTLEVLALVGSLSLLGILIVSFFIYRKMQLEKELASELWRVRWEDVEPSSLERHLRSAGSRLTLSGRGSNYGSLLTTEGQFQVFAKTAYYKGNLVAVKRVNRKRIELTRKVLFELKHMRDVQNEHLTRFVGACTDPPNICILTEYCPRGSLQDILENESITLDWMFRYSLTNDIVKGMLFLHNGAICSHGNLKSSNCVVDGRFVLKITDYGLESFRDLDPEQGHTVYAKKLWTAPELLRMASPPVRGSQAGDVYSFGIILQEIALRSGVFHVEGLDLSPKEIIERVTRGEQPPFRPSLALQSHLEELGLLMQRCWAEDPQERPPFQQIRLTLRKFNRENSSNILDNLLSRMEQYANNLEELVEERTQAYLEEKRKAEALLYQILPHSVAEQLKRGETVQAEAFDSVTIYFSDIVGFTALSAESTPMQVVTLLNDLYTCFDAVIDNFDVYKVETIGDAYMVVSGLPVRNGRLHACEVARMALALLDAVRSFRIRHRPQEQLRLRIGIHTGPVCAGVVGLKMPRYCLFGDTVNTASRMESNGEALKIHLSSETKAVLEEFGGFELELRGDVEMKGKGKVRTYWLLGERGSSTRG

[4] = qHTS for Inhibitors of Plasmodium falciparum (HB3) proliferation (AID 504318); further: nearly all actives have a fitted effect of over 60% in size
In short: as §1

Measured: Potency

COc1ccc([C@]23Cc4c(ccc5ccccc45)[C@H](O2)C2=C(CCCC2=O)O3)cc1
inactive: [1] | [2] | [3]

C[C@H]1CC[C@H]2C(=O)N(Cc3ccccc3)C[C@@H](O)CN2[C@H]1c1cccc(Br)c1
inactive: [1] | [2] | [3]

COc1ccc([C@]23Cc4ccccc4[C@H](O2)c2c(cc(-c4ccccc4)oc2=O)O3)cc1
inactive: all assays above

C[C@@H]1C[C@](C)(C(=O)c2ccco2)C=C1c1ccco1
inactive: all assays above

COC(=O)C1=C(C)N(CCc2cc(OC)c(OC)c(OC)c2)C(=O)NC1c1ccc(Br)cc1 (stereo unspecified)
inactive: [1] | [2] | [3]

C#CCCOC(=O)N1C2=NC3=C(C(=O)N(Cc4ccc5c(c4)OCO5)C3=O)C3N(C)c4ccccc4[C@]23C[C@H]1CO (stereo partly specified)
inactive: [1] | [2] | [3]

CC(=O)O[C@@H]1C(CO[Si](C)(C)C(C)(C)C)=C(Br)C(=O)[C@@H]2O[C@]12C
inactive: all assays above

O=C1[C@H]2[C@@H]3[C@@H](O)[C@H](O)CC(=NOCc4ccccc4)[C@@H]3CC[C@H]2C(=O)N1Cc1ccc2c(c1)OCO2
inactive: all assays above

COC(=O)CC=C[C@@H](C)[C@@H](C=NOC[C@@H](O)COCc1ccco1)NS(=O)(=O)c1ccc(C)cc1
inactive: [1] | [2] | [3]

CC(CCN1CCCc2nc(C)c(C)cc21)=NOC[C@@H](O)COCc1ccco1
inactive: [1] | [2] | [3]

CCc1cc2c(nc1CC)CCN(CCC(C)=NOCC[C@@H]1C=C[C@H](OC(C)=O)[C@@H](COC(C)=O)O1)C2
inactive: [1] | [2] | [3]

Oc1ccc2c(c1-c1c(O)c(Br)cc3c1CCCC3)CCCC2
inactive: [1] | [2] | [3]

COC(=O)C1=C(C)N(CC2CC2)C(=O)NC1c1ccc(Br)cc1 (stereo unspecified)
inactive: all assays above

CC1=CC[C@@H](COc2ccccc2)O[C@@]2(C1)C(=O)N(CC1CC1)c1ccccc12
inactive: [1] | [2] | [3]

C#CCOCC#CC[C@@]1(C(=O)OC)C=C[C@@H](C)[C@H](c2ccccc2Br)N1C(=O)C(F)(F)F
inactive: [1] | [2] | [3]

COc1cccc([C@H]2Oc3ccc(OC)cc3C(=NO[C@H](C)c3cn([C@H](CO)Cc4ccccc4)nn3)[C@H]2O)c1
inactive: all assays above

C[C@@H]1CC[C@H]2C(=O)N(Cc3ccccc3)C[C@H](O)CN2[C@@H]1c1ccc(Br)cc1
inactive: [2]
active: [1] 1.69 µM | [3] 2.99 µM

COC[C@@H](O)[C@H]1OCc2cc(OC)ccc2[C@H]1C=Cc1ccccc1
inactive: all assays above

COC(=O)N[C@H](CC(C)=O)c1cccs1
inactive: all assays above

C[C@]12C[C@@](C)(C=C1C=Cc1ccc(C(F)(F)F)cc1)C(=O)C[C@H]2c1ccc(C(F)(F)F)cc1
active: [1] 1.51 µM
inactive: [2] | [3]

CC1=CC[C@@H](COc2ccccc2)O[C@@]2(C1)C(=O)N(Cc1ccc(F)cc1)c1ccccc12
inactive: [1] | [2] | [3]

C=C(CCN1C=C(C(=O)OCC)C(c2ccccc2)NC1=O)c1ccc(Cl)cc1 (stereo unspecified)
inactive: [1] | [2] | [3]

CC1=C[C@]2(O[C@H](COc3ccccc3)C1)C(=O)N(C)c1ccccc12
inactive: all assays above

C[C@@H]1C=CCC(=O)N2[C@H](CC(=O)N[C@@H]1c1ccccc1)C[C@@H](C)[C@@H]2c1ccccc1
inactive: all assays above

COc1ccc2c3c(c(=O)oc2c1)[C@H]1O[C@](c2ccsc2)(Cc2cc(C#N)ccc21)O3
inactive: [1] | [2] | [3]

C[C@H]1C=CCC(=O)NCc2cccc(c2)CNC(=O)N[C@@H]1c1ccccc1
inactive: [1] | [2] | [3]

COc1cccc(-c2coc3ccc(Br)cc3c2=O)c1
inactive: [1] | [2] | [3]

COc1cc(OC)c([C@@H]2O[C@H](CO)[C@@H](O)[C@H](O)[C@@H]2O)c(OC)c1
inactive: all assays above

COc1ccc(N2C(=O)N3[C@H](c4ccccc4)[C@@H](C)C[C@H]4c5ccccc5C[C@]43C2=O)cc1
inactive: all assays above

O=c1oc2ccccc2c2c1[C@H]1O[C@](c3ccsc3)(Cc3ccccc31)O2
inactive: all assays above

C[C@@H](c1ccccc1)N1C(=O)[C@@H]2[C@H]3[C@H](O)[C@H](O)CC(=NOC[C@@H](O)COCc4ccco4)[C@H]3CC[C@H]2C1=O
inactive: [1] | [2] | [3]

CC(CCC(=O)OC[C@H]1O[C@H](C#Cc2ccccc2)C=C[C@H]1Oc1ccc(C)cc1)=NOC[C@@H](O)COCc1ccco1
inactive: all assays above

C=C(C)C[C@@]1(c2ccccc2)Oc2ccccc2C2=NCCN=C21
inactive: [1] | [2] | [3]

COc1ccc2c(c1)O[C@@H](c1cccc(C(F)(F)F)c1)[C@H](OC(=O)Nc1cc(OC)c(OC)c(OC)c1)C2=O
inactive: [1] | [2] | [3]
